Growth data for 22 molecules are collected here from PubChem BioAssay (NCI).

This is part of a sample that, as a whole, favours compounds with a hit. Of some 83,000 tested, about 20% had one in any assay.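 96-well plates, one dose, 48 hours. Percent growth reported; active if below 10.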 The source made the active and inactive calls.

The experiment concerns OVCAR-5 ovarian. Briefly: NCI-60 one-dose screen, 48 h (100 = growth as untreated, 0 = no growth, -100 = all killed). As to conditions: 10 µM unless noted.
Turning to `c1ccc(-c2oc(-c3ccccc3)c3ccccc23)cc1`, the growth is 112% (inactive).
In the case of `O=C1NC(=O)/C(=C/c2ccc(Cl)cc2Cl)N1`, the growth was 106% (inactive).
In the case of `CC[C@@H](C)/C=C(C)/C=C/C(O)=C1\C(=O)N[C@@H](Cc2ccc(OC(=O)[C@@](OC)(c3ccccc3)C(F)(F)F)cc2)C1=O` it was 120% (inactive).
To `CC(=O)Nc1ccc(C(=O)COc2ccc(/C=C3\CCc4ccccc4C3=O)cc2)cc1` belongs 101% (inactive); to `CN(C)CCC(=O)Nc1ccc(-n2cc(-c3cccc(NC(=S)Nc4cccc(-c5cn(-c6ccc(NC(=O)CCN(C)C)cc6)nn5)c4)c3)nn2)cc1`, 113% (inactive); to `CC[C@@H](C)/C=C(C)/C=C/C(=O)c1c(O)c(-c2ccc(O)cc2)cn(OC2CC(=O)CCC(C)OC(=O)CC2O)c1=O` (some centres not stated), 53.8% (inactive).
To `O=c1c2c(=NCCCN3CCCC3)cc3c(=O)n(CCCN4CCCC4)c(=O)c4c(NCCCN5CCCC5)cc(c(O)n1CCCN1CCCC1)c2c4-3` belongs -0.86% (active).
On to `Cc1ccc2c(c1)C(=O)/C(=C\Nc1ccc(C(N)=O)cc1)C(O)O2` (configuration not stated), for which the growth is 110% (inactive).
With `Cc1nn(-c2ccccc2)cc1/C=C1\SC(N2CCCCC2)=NC1=O`, the growth is 103% (inactive).
In the case of `NC(=O)c1cc(Br)cc(Br)c1NS(=O)(=O)c1ccccc1` it was 108% (inactive); in that of `CN1CCN(CCCCCN=c2cc3c(=O)n(CCCCCN4CCN(C)CC4)c(=O)c4c(NCCCCCN5CCN(C)CC5)cc5c(O)n(CCCCCN6CCN(C)CC6)c(=O)c2c5c4-3)CC1`, -9.79% (active).
In the case of `COc1ccccc1-n1c(-c2ccc(O)cc2C)cn2c3c(=O)[nH]c(=O)n(C)c3nc12` it was 86.9% (inactive); in that of `C=C(CN1CCc2c([nH]c3ccccc23)C1)c1ccc(C(=O)Nc2ccon2)cc1`, 90.2% (inactive).
Turning to `O=C(Oc1ccccc1)C(Br)C(Br)c1ccccc1` (configuration not stated), the growth is 102% (inactive).
To `COc1cccc(C=Nc2cc(C(C)C)c(O)cc2C)c1O` belongs 101% (inactive).
Consider `COc1ccc(C2=NN(C(N)=S)C(c3ccc4c(c3)OCO4)C2)cc1` (configuration not stated), for which the growth was 75.1% (inactive).
To `CC(=O)c1ccc(NS(=O)(=O)c2ccc([N+](=O)[O-])cc2)cc1` belongs 98.2% (inactive).
With `Nc1nc2c(nnn2Cc2ccc(Cl)c(Cl)c2)c(=O)[nH]1`, the growth is 95.5% (inactive).
Consider `CC1CN(CC(O)c2ccc(Br)cc2)CCO1` (configuration not stated), for which the growth is 103% (inactive).
As for `O=C1NC(=O)/C(=C\c2ccco2)S1`, the growth is 95.9% (inactive).
In the case of `CCCCCCCSc1ncnc2[nH]ncc12` it was 92% (inactive); in that of `CN(C)CCCN=c1cc2c(=O)n(CCCN(C)C)c(=O)c3c(NCCCN(C)C)cc4c(O)n(CCCN(C)C)c(=O)c1c4c3-2`, 0.732% (active).
